“And” between values parts separate entries of the source, which are not always exact repeats. Identical values can stand only once. Counter-ions that a name gives are not always drawn.
tested on: K562; test: cell viability relative to vehicle control; higher = less cytotoxic; conditions: 10 µM; SRSF2 genotype: SRSF2 P95H/wt
In short: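 Four leukaemia lines, as CRISPR-edited mutant clones and isogenic wild-type clones, were tested against Selleck bioactive, kinase and epigenetic probe libraries after removal of identity-inconsistent compounds. Cells were exposed to a single 10 µM dose for 48 h, and CellTiter-Glo luminescence was then read. Viability was calculated relative to the on-plate vehicle control.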

SMILES | cell viability
CCC[C@H](Nc1nc(-c2ccc(NC(=O)NCC)c(OC)c2)ncc1C)c1cccnc1 | 10.5% and 35.4%
O=C(O)CCc1ccc(NCc2cccc(Oc3ccccc3)c2)cc1 | 94.2% and 89.7%
NC(=O)N/N=C/c1ccc([N+](=O)[O-])o1 [Nitrofurazone (Nitrofural)] | 98.5% and 94.8%
Cc1cnc(C(=O)O)c[n+]1[O-] [Acipimox] | 99.3% and 96.5%
CS(=O)(=O)c1ccc(-c2cnc(N)c(C(=O)Nc3ccccc3)n2)cc1 | 108% and 109%
COCCOc1nc(-c2ccc(Cl)c(Cl)c2)n(-c2ccc(NC(=O)CCl)cc2)n1 [MI-2 (MALT1 inhibitor)] | 16% and 8.54%
O=C(O)C(S)=Cc1c[nH]c2ccc(F)cc12 | 95.6% and 105%
C[C@]1(O)C[C@@H](c2nc(-c3ccc4ccc(-c5ccccc5)nc4c3)c3c(N)nccn32)C1 [OSI-906 (Linsitinib)] | 79.7% and 90.1%
O=C(O)/C=C/c1ccc(O)cc1 [p-Coumaric Acid] | 101% and 108%
c1ccc(-c2ccc(C(c3ccccc3)n3ccnc3)cc2)cc1 (stereo not given) [Bifonazole] | 82.3% and 83.9%
Cc1cc(C)c(/C=C2\C(=O)Nc3ccccc32)[nH]1 [Semaxanib (SU5416)] | 102% and 103%
NC[C@@](O)(c1ccc(Cl)cc1)c1ccc(-c2cn[nH]c2)cc1 | 34.7% and 19.4%
COc1cc(/C=C/C(=O)CC(=O)/C=C/c2ccc(O)c(OC)c2)ccc1O [Curcumin] | 90.9% and 87%
Oc1ccc(-c2nc(-c3ccc(F)cc3)c(-c3ccncc3)[nH]2)cc1 | 89.5% and 96.2%
CCN(CC)CCOC(=O)C(c1ccccc1)c1ccccc1 [Adiphenine HCl] | 97.9% and 89.7%

From the supplement of paper PMC10981050
